KCNQ2 pot = potentiators of rat KCNQ2 potassium channel; Potassium voltage-gated channel subfamily KQT member 2 (Rattus norvegicus), O88943; CHO-K1 KCNQ2, FluxOR thallium flux fluorescence; stronger effect = higher value; B-score at 10 µM; 310,000 tested, 0.54% active; AID 2239, 2010;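 active means fluorescence ratio B-score at least 3 SD of library B-scores, with initial fluorescence B-score within 3 of them, cut at about 5.3 in these data; same plate scores as AID 2156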;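 further: B-score of peak minus minimum over baseline fluorescence ratio after K+ and Tl+ stimulus; positive B-score means potentiation of KCNQ2 with more thallium influx and brighter signal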
Target sequence (O88943 whole entry, looked up): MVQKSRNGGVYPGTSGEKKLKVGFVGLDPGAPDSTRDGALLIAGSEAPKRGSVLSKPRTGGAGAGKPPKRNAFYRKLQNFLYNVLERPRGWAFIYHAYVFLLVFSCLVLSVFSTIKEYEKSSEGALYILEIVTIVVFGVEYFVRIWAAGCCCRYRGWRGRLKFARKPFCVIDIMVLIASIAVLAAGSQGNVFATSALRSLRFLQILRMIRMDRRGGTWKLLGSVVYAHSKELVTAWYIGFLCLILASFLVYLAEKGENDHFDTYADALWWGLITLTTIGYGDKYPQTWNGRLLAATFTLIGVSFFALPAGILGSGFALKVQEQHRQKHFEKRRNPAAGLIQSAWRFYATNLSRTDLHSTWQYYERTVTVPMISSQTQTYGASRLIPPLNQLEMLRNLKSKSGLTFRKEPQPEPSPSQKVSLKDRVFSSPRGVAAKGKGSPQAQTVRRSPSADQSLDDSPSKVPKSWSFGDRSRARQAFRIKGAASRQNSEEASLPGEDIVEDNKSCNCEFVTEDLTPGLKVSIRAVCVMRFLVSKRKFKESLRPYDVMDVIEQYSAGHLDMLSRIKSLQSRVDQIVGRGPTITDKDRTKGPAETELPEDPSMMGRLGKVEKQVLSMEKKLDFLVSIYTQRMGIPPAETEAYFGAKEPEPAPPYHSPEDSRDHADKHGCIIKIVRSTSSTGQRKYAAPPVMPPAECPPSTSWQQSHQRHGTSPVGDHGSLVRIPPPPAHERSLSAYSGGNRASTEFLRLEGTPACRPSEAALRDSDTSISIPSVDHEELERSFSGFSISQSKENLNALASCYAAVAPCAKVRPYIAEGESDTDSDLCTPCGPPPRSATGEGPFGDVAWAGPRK
KCNQ2 inh = rat KCNQ2 potassium channel inhibitors, primary screen, cell-based, CHO-K1, FluxOR thallium flux, B-score; Potassium voltage-gated channel subfamily KQT member 2 (Rattus norvegicus), O88943; 20 min; stronger effect = lower value; B-score at 10 µM; 310,000 tested, 1.1% active;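 active means fluorescence ratio B-score at most minus 3 library SDs, with starting brightness B-score within 2 library SDs, cut at about -5.5 in these data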
Large screens that a line does not name were inactive. Most compounds without a hit are left out; they make up all but 1.6% or so of the library.

CCN(CC)CCCn1c2c(c(SCC(=O)Nc3ccccc3Cl)nc1=O)CCC2	none (no result: KCNQ2 pot)
Cc1ccc(C)c(NC(=S)NNC(=O)c2cc3c(s2)CCC(C)C3)c1 (stereo not drawn)	KCNQ2 pot 11
CCOC(=O)c1sc(NC(=S)NC(=O)c2ccco2)nc1C	KCNQ2 pot 5.7
Cc1cccc(C)c1NC(=O)Cn1c(=O)n(CCCC(=O)NCc2ccco2)c(=O)c2sccc21	none
Cc1ccc(C(c2nnnn2C2CCCC2)N2CCN(c3nc4ccccc4s3)CC2)cc1 (stereo not drawn)	KCNQ2 inh -6.4
Cc1cccc(NC(=O)NC(C)C(c2ccccc2)N2CCN(C)CC2)c1 (stereo not drawn)	none (no result: KCNQ2 pot)
CCOC(=O)c1ccc(NC(=S)NC(=O)c2cncc(Br)c2)cc1	none (no result: KCNQ2 pot)
COc1ccc(CNCCC(c2ccc(F)cc2)c2ccc(OC)cc2)cc1 (stereo not drawn)	none (no result: KCNQ2 pot)
O=S(=O)(NN1CCOCC1)c1cc(Cl)cc(Cl)c1O	none
CCOC(=O)c1cc2c(ccn2-c2ccc(F)cc2)n1CC(=O)NC(C)(C)C	KCNQ2 inh -6.7
COc1ccccc1NC(=O)Nc1nc(CC(=O)Nc2ccc(N(C)C)cc2)cs1	none
CN1CCN(/C=C(\C#N)S(=O)(=O)c2ccc(Cl)cc2)CC1	none (no result: KCNQ2 pot)
O=C(Nc1cccc(C(F)(F)F)c1)C(=O)N1CCCCC1	none
Nc1cc(N)nc(SCC(=O)Nc2ccccc2N2CCOCC2)n1	none
Cc1ccc(C(=O)NCCOC23CC4CC(CC(C4)C2)C3)cc1	KCNQ2 inh -6.03
CC1CC(NC(=O)Cc2ccc(Br)cc2)CC(C)(C)C1 (stereo not drawn)	KCNQ2 inh -5.74
O=C(CCC1CCCN(Cc2ccc3c(c2)CCO3)C1)NCc1ccc(F)c(F)c1 (stereo not drawn)	none (no result: KCNQ2 pot)
COc1ccc(CNc2ncc(-c3cccc([N+](=O)[O-])c3)n2C)c(OC)c1OC	none
CC(C)CNC(=S)N1CCN(C(c2ccccc2)c2ccccc2)CC1	KCNQ2 inh -5.9
O=C(NC1CCCCC1)c1ccc(S(=O)(=O)c2ccccc2)cc1	none
COc1ccc(Cl)cc1C(=O)N(Cc1nc(-c2cccc(C)c2)no1)C(C)C	none (no result: KCNQ2 pot)
O=S(=O)(Cc1ccccc1)Oc1ccccc1	none (no result: KCNQ2 pot)
c1ccc(CNc2ncnc3ccccc23)cc1	none
Cc1ccc(N2CCN(c3ncccc3[N+](=O)[O-])CC2)c(C)c1	none (no result: KCNQ2 pot)
c1ccc(-c2n[nH]c(-c3ccccn3)n2)nc1	none
Cc1ccc(OCCOCCN2CCN(C)CC2)c(C(C)(C)C)c1	none
O=C(CC(=O)Nc1cc(Cl)ccc1Cl)Nc1cc(Cl)ccc1Cl	none
CC1CCC(C(C)C)C(OC(=O)C2=C3c4ccccc4S(=O)(=O)N3CC2)C1 (stereo not drawn)	KCNQ2 inh -6.12
CCOc1ccccc1C(=O)NC(C)c1ccc2c(c1)OCO2 (stereo not drawn)	none
CCNc1oc(-c2cccc3ccccc23)nc1C#N	none (no result: KCNQ2 pot)
Cc1cc(C(=O)NNC(=O)CN2C(=O)NC(C)(c3ccccc3)C2=O)c(C)o1 (stereo not drawn)	none (no result: KCNQ2 pot)
CCOc1cc2c3c(c1)C(C)=CC(C)(C)N3C(=O)C2=O	none
CCCN(CC1CC1)c1nc(C)nc(Nc2c(Cl)cc(Cl)cc2Cl)c1Cl	KCNQ2 inh -5.6
CCCC(=O)N(C1CC(C)C(C#N)(C#N)C1(C#N)C#N)N(C)C (stereo not drawn)	KCNQ2 pot 11
Cc1ccc(/C=C/C(=O)c2ccccc2)cc1	none (no result: KCNQ2 pot)
CSc1nnc(-c2sccc2OCc2ccccc2)n1C	none (no result: KCNQ2 pot)
COC(=O)c1cc(=O)n(Cc2ccc(F)cc2)c(=Nc2ccccc2)s1	KCNQ2 inh -5.8
Cc1cccc(C)c1OCC(=O)NCc1ccccc1	KCNQ2 inh -6.38
CCn1c(CSCc2ccc(C)cc2)nnc1SCC(=O)N1CCN(c2ccccc2)CC1	KCNQ2 inh -7.8
CN(C)C(=O)c1c2c(nc3ccccc13)-c1ccccc1CC2	KCNQ2 inh -6.1
Cc1cc(C)n(CC(O)COc2ccccc2C(=O)Nc2ccccc2)n1 (stereo not drawn)	KCNQ2 inh -6.64
O=C(NC(=S)Nc1nc(-c2cccc3ccccc23)cs1)c1cc2ccccc2o1	KCNQ2 pot 8.2
COC(=O)N/N=C/c1cc(Br)ccc1O	none (no result: KCNQ2 pot)
CC(C)(O)c1ccccc1CC[C@@H](SCC1(CC(=O)O)CC1)c1cccc(/C=C/c2ccc3ccc(Cl)cc3n2)c1	KCNQ2 inh -6.4
COc1ccc(CNC(=O)CN=C2NC(=O)C(c3ccccc3)(c3ccccc3)N2)cc1	KCNQ2 inh -6.09
Cc1ccc(C)c(N2CCN(C(=O)COc3cc(=O)n(C)c4ccccc34)CC2)c1	none (no result: KCNQ2 pot)
COc1ccc(-c2cc(C(=O)N3CCC3)c3ccccc3n2)cc1OC	none
Cc1ccc(C)c(OCC(=O)Nc2ccccc2C(=O)N2CCOCC2)c1	none
CC1CCN(Cc2c(C(=O)N3CCc4ccccc4C3)nc3ccc(Cl)cn23)CC1	KCNQ2 inh -5.8
Cc1cc2c(cc1S(=O)(=O)N(C)c1ccccc1)n(C)c(=O)n2C	none
Cn1nccc1C(=O)Nc1cccc(S(=O)(=O)N2CCOCC2)c1	none
OCc1ccc(O)c2ncccc12	none (no result: KCNQ2 pot)
C=CCOc1ccc(/C=C2\SC(=S)N(NS(=O)(=O)c3ccccc3)C2=O)cc1	none
COc1ccc(OCCC(=O)OCC(=O)Nc2ccc(S(=O)(=O)N3CCOCC3)cc2)cc1	none
O=C(O)CCN1CCc2ccccc2C1c1ccncc1 (stereo not drawn)	none (no result: KCNQ2 pot)
CC(NC(=O)COC(=O)C1CCC1)c1ccccc1 (stereo not drawn)	none (no result: KCNQ2 pot)
CCCCc1ccc(NC(=S)NCCN2CCOCC2)cc1	none (no result: KCNQ2 pot)
COC(=O)c1cccc(Oc2cccc(C(F)(F)F)c2)n1	none
O=C(CCC(=O)N1CCN(S(=O)(=O)c2ccc(Cl)cc2)CC1)Nc1ccc(Cl)cc1Cl	none
O=C(COc1cccc2cccnc12)Nc1ccccc1N1CCOCC1	none (no result: KCNQ2 pot)
NC(N)=N/N=C/c1ccc(OCc2ccccc2Cl)cc1	KCNQ2 inh -6.2
CC(C)n1c(O)c(N=NC(=O)Cn2ccc(C(F)(F)F)n2)c2ccccc21	none (no result: KCNQ2 pot)
CCc1cccc(NC2c3ccccc3C(=O)N2c2ccc(C)cn2)c1 (stereo not drawn)	KCNQ2 inh -7.5
CSc1n[nH]c(-c2sccc2OCc2ccc(C)cc2)n1	KCNQ2 inh -6.1
O=C(NCCCN1CCOCC1)c1ccccc1N1C(=O)[C@@H]2Cc3c([nH]c4ccccc34)C(c3cccc(Cl)c3)N2C1=O (stereo partly drawn)	KCNQ2 inh -5.6
CN(CCOc1ccc(Cl)cc1)C(=O)CN1C(=O)NC2(CCCCC2)C1=O	none
Cc1ccc2c(c1)N/C(=C(\C=C(/Cl)[N+](=O)[O-])[N+](=O)[O-])N2	KCNQ2 inh -6.8
COc1ccccc1CNC(=O)c1n[nH]c2ccccc12	none
Fc1cccc(Cn2ccc(-c3ccc4c(c3)OCO4)n2)c1	none (no result: KCNQ2 pot)
O=C(N1CCN(c2ccccc2)CC1)C12CC3CC(CC(C3)C1)C2	none (no result: KCNQ2 pot)
CNC(=S)N1N=C(c2cccs2)CC1c1ccc(F)cc1 (stereo not drawn)	none
COc1ccc(NC2=Nc3cccc4cccc2c34)cc1OC	none (no result: KCNQ2 pot)
CC(C)(C)C1CCC(=NNc2nc3ccccc3[nH]2)CC1 (stereo not drawn)	KCNQ2 inh -5.76
COc1ccc(C(=O)NC(C)C2CC3CCC2C3)c(OC)c1 (stereo not drawn)	none (no result: KCNQ2 pot)
